Test results from PubChem BioAssay (Tox21).
Values without a mark were called inactive. Records with an inconclusive call do not appear. A call without a number means that no potency is given here. Activity calls are given as the source filed them. Unless noted, calls come from the whole dose curve; as a rule, active = well fitted curve in the direction sought with a large enough effect in the repeat runs; inconclusive = weak or mixed curves; inactive = no such curve, though single readings can be large; an effect the other way counts as inactive or inconclusive.

Tests used:
[1] = qHTS assay for small molecule agonists of the p53 signaling pathway (AID 651631; calls by dose curve; note: nearly all actives have a fitted effect of over 15% in size)
Outline: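 p53RE-bla HCT-116 cells; compounds 16 h, 37 °C; LiveBLAzer B/G FRET substrate 2 h RT; fluorescence intensity read-out, qHTS format.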

[2] = qHTS assay for small molecules that induce genotoxicity in human embryonic kidney cells expressing luciferase-tagged ATAD5 (AID 651632); note: nearly all actives have a fitted effect of over 15% in size
Outline: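 Increased luciferase signal from ATAD5-tagged reporter cells indicates DNA-damage-driven ATAD5 induction. HEK293T cells are treated for 16 hr at 37C before detection with Amplite.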

[3] = qHTS assay for small molecule agonists of the p53 signaling pathway - cell viability (AID 651633; calls by dose curve;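 note: p53RE-bla HCT reporter cells with a stable beta-lactamase p53 reporter; series mostly up to about 83 µM; nearly all actives have a fitted effect of over 30% in size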)
Outline: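 Viability counter-read: CellTiter-Glo luminescence (30 min, room temperature) in the same p53RE-bla plates. These plates had been exposed to compounds for 16 h at 37 C.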

[4] = qHTS assay for small molecules that induce genotoxicity in human embryonic kidney cells expressing luciferase-tagged ATAD5 - cell viability (AID 651634; calls by dose curve; note: nearly all actives have a fitted effect of over 25% in size)
Outline: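 Cytotoxicity counterscreen in HEK293T cells bearing an ATAD5-luciferase reporter: live-cell protease activity measured by CellTiter-Fluor fluorescence after 15.5 hr compound exposure.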

[5] = qHTS assay for small molecule disruptors of the mitochondrial membrane potential - cell viability (AID 720634; calls by dose curve;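 note: human HepG2 liver cancer cells; series mostly up to about 83 µM; nearly all actives have a fitted effect of over 20% in size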)
Outline: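 After overnight attachment at 37 C, HepG2 cells received compound or DMSO vehicle for 1 hr. Viability is then taken from ATP-driven luminescence following a 30 min room-temperature CellTiter-Glo step.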

[6] = qHTS assay for small molecule disruptors of the mitochondrial membrane potential (AID 720635)
Outline: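 Mitochondrial membrane potential tracked with Mito-MPS dye, red aggregates (ex 540/em 590 nm) against green monomers (ex 490/em 535 nm). Compound treatment 1 hr at 37C, dye 30 min in HepG2.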

[7] = qHTS assay to test for compound auto fluorescence at 590 nm (red) in HepG2 cells (AID 720674)
Outline: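 1 hr compound incubation on HepG2 cells, 37 C, 5% CO2; plate read ex 540 nm / em 590 nm; intensities reported as Rose Bengal sodium equivalents.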

[8] = qHTS assay to test for compound auto fluorescence at 535 nm (green) in HepG2 cells (AID 720675)
[9] = qHTS assay to test for compound auto fluorescence at 590 nm (red) in HEK293 cells (AID 720679)
Outline: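 Red channel, Ex/Em 540/590nm; signal expressed as equivalency to Rose Bengal sodium. HEK293, 2,000 cells/well, 10% dialyzed FBS; 23 nL compound pinned after 4-5 hr attachment; overnight 37C/5% CO2 before reading.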

[10] = qHTS assay to test for compound auto fluorescence at 535 nm (green) in HEK293 cells (AID 720680)
[11] = qHTS assay to test for compound auto fluorescence at 460 nm (blue) in HEK293 cell free culture (AID 720681)
Outline: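 Blue fluorescence (Ex 405/Em 460 nm, triamterene-equivalent) was read immediately after pin transfer of compound or DMSO into medium (DMEM, 10% FBS) without cells.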

[12] = qHTS assay to test for compound auto fluorescence at 535 nm (green) in HEK293 cell free culture (AID 720682)
Outline: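 Cell-free medium (DMEM, 10% FBS) receives compound or DMSO by pintool. Plate read directly at Ex 485/Em 535 nm. Signal converted to fluorescein equivalency.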

[13] = qHTS assay to test for compound auto fluorescence at 590 nm (red) in HEK293 cell free culture (AID 720683)
Outline: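 Red-channel autofluorescence of compounds in culture medium (DMEM, 10% FBS), no cells, measured at 540/590 nm. Rose Bengal sodium is the reference fluorophore for equivalence.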

[14] = qHTS assay to test for compound auto fluorescence at 590 nm (red) in HepG2 cell free culture (AID 720684)
Outline: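 Plate contents were MEM with 10% FBS plus test compound or DMSO, no cells. Fluorescence was recorded with 540 nm excitation and 590 nm emission.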

[15] = qHTS assay to test for compound auto fluorescence at 460 nm (blue) in HepG2 cell free culture (AID 720685)
Outline: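 Compound (23 nL) or DMSO pinned into cell-free MEM with 10% FBS; blue fluorescence read at 405/460 nm excitation/emission, expressed as auto-fluorescence equivalency to triamterene.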

[16] = qHTS assay to test for compound auto fluorescence at 535 nm (green) in HepG2 cell free culture (AID 720686)
[17] = qHTS assay to test for compound auto fluorescence at 460 nm (blue) in HepG2 cells (AID 720687)
Outline: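 Blue-channel autofluorescence (Ex/Em 405/460 nm, triamterene-equivalent) was measured after 1 hr compound exposure at 37 C, 5% CO2. Cells were HepG2, plated overnight at 37 C in MEM plus 10% FBS.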

[18] = target: Glucocorticoid receptor (Homo sapiens) (UniProt P04150); test: qHTS assay to identify small molecule antagonists of the glucocorticoid receptor (GR) signaling pathway (AID 720692; active = well fitted inhibition curve with a large enough effect in the signal ratio in the repeat runs, not every such curve was filed as active; the % refers to the signal ratio)
Chain of Glucocorticoid receptor (Homo sapiens) (P04150 whole entry, looked up): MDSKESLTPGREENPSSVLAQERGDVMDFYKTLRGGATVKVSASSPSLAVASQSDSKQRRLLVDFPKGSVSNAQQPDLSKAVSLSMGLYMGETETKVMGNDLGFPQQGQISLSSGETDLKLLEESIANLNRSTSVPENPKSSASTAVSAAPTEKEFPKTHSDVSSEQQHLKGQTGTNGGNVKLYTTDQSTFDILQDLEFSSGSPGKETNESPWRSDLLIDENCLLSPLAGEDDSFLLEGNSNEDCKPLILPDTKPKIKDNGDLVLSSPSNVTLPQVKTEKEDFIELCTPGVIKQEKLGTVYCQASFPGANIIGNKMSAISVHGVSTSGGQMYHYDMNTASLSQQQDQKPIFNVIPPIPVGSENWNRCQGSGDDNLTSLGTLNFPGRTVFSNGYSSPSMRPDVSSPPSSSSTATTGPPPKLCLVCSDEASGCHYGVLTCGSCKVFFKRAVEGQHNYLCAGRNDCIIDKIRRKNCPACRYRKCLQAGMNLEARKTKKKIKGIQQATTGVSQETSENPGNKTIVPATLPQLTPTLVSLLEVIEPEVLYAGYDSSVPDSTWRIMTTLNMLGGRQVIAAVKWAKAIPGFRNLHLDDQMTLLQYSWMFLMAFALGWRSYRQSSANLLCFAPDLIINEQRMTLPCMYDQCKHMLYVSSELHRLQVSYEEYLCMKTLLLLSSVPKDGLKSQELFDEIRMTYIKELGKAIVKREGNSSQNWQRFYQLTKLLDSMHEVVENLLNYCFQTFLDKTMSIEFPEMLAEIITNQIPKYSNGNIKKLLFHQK
Outline: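 Cells plated, rested 4 h at 37 C/5% CO2; compounds in DMSO pin-transferred; dexamethasone added to 5 nM final; 18 h at 37 C; B/G FRET substrate added, 2 h room temperature; fluorescence measured.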

[19] = qHTS assay to test for compound auto fluorescence at 460 nm (blue) in HEK293 cells (AID 720678)
Outline: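 Blue read-out at excitation 405 nm and emission 460 nm follows overnight compound exposure of HEK293 cells at 37C in 5% CO2. Activity is given as auto fluorescence equivalency to triamterene.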

[20] = target: Glucocorticoid receptor (Homo sapiens) (UniProt P04150); test: qHTS assay to identify small molecule agonists of the glucocorticoid receptor (GR) signaling pathway (AID 720691; active = well fitted activation curve with a large enough effect in the signal ratio in the repeat runs, not every such curve was filed as active; the % refers to the signal ratio; note: potency is the fitted concentration of half-maximal effect)
Outline: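 Agonist mode in a HeLa line carrying a GRE-controlled beta-lactamase reporter. Compounds act for 18 h at 37 C before a 2 h room-temperature FRET substrate step and fluorescence reading.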

SMILES | outcome [1] | Potency [2] | outcome [3] | Potency [4] | outcome [5] | Potency [6] | outcome [7] | outcome [8] | outcome [9] | outcome [10] | outcome [11] | outcome [12] | outcome [13] | outcome [14] | outcome [15] | outcome [16] | outcome [17] | outcome [18] | outcome [19] | Potency [20]
C=COCCOCCOCCOC=C | inactive | inactive | inactive | inactive | inactive | inactive | inactive | inactive | inactive | inactive | inactive | inactive | inactive | inactive | inactive | inactive | inactive | inactive |  | 
CC(C)CC(C)CC(C)CC(C)COC(=O)c1ccccc1C(=O)OCC(C)CC(C)CC(C)CC(C)C (configuration not stated) | inactive | inactive | inactive | inactive | inactive |  | inactive | inactive | inactive | inactive | inactive |  | inactive | inactive | inactive | inactive | inactive |  | inactive | 
CCCCOC(=O)c1ccccc1 | inactive | inactive | inactive | inactive | inactive |  | inactive | inactive | inactive | inactive | inactive | inactive | inactive | inactive | inactive | inactive | inactive | inactive | inactive | 
O=C(CS(=O)Cc1ccco1)NC/C=C\COc1cc(CN2CCCCC2)ccn1 (configuration not stated) | inactive | inactive | inactive | inactive | inactive | inactive | inactive | inactive | inactive | inactive | inactive | inactive | inactive |  | inactive | inactive | inactive | inactive |  | inactive
CC1(C)S[C@@H]2[C@H](N=CN3CCCCCC3)C(=O)N2[C@H]1C(=O)O | inactive | inactive | inactive | inactive | inactive |  | inactive | inactive | inactive | inactive | inactive |  | inactive | inactive | inactive |  | inactive | inactive | inactive | 21.3 µM (active)
Cc1ccc(C=O)cc1C | inactive | inactive | inactive | inactive | inactive |  | inactive | inactive | inactive | inactive | inactive | inactive | inactive |  | inactive | inactive | inactive | inactive | inactive | inactive
CC(C)=CCOC(=O)c1ccccc1 | inactive | inactive | inactive | inactive | inactive |  | inactive | inactive | inactive | inactive | inactive | inactive | inactive | inactive | inactive |  | inactive | inactive | inactive | 
